Reference: PubChem BioAssay AID1626 (SRMLSC, 2009)
In all, about 220,000 compounds went through this assay and about 2,000 (0.91%) were called active. Roughly 2% stayed inconclusive and do not appear here. Not all results are given here. Entries with a potency or affinity are not part of this list. A number with no mark means an inactive call. No stated cut-off is given here; in the data, inconclusive means inhibition above about 80% without an active follow-up result; inactive means below that; test concentration not stated here.

Assay: M. tuberculosis H37Rv growth inhibitors, H37Rv strain (AID 1626);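 further: bacteria incubated seven days before Alamar blue readout; 0% = bacteria only wells and 100% = bacteria with antibiotic wells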
Settings: stronger effect = higher value, concentration not given here

| Compound | inhibition |
| --- | --- |
| CC(C)(C)NS(=O)(=O)c1cc(C(=O)O)ccc1Cl | -11.1% |
| Cc1c(C#N)c(=O)c(-[n+]2ccccc2)c([S-])n1-c1ccc(Cl)cc1 | 3.17% |
| O=C(O)c1ccc(NC2=C(n3nnc4ccccc43)C(=O)c3ccccc3C2=O)cc1 | -3.22% |
| Cc1cc([N+](=O)[O-])c(Cl)cc1NC(=O)C(C)C | -3.38% |
| O=C(O)c1ccc2c(c1)-c1nc3ccccc3n1C2=O | -6.82% |
| COc1ccc(-c2ccc3ccccc3n2)cc1OC | 12.8% |
| Cc1ccc(C)c(NC(=S)N2CCN(Cc3ccccc3)CC2)c1 | -5.34% |
| Cc1cc(C)cc(N(C(C)C(=O)N2CCCCC2)S(C)(=O)=O)c1 (centres undefined) | 7.53% |
| O=C(COc1ncnc2ccccc12)N1CCN(c2ccccc2)CC1 | 5.1% |
| NNC(=O)c1ccc2ccccc2n1 | 27% |
| COC(=O)c1ccc2ccccc2n1 | -11.4% |
| CCOc1ccc(-n2cc(-c3ccccc3)c3c(=O)[nH]cnc32)cc1 | 64.1% |
| COc1ccc(-n2cc(-c3ccccc3)c3c(N4CCN(CCO)CC4)ncnc32)cc1 | 0.66% |
| O=P1(Oc2ccccc2)OCCCS1 (centres undefined) | 12.1% |
| COC(=O)CC(c1ccc(F)cc1)n1c(C)ccc1C (centres undefined) | -0.04% |
| c1cncc(-c2nc(NCc3ccco3)c3ccccc3n2)c1 | -4.8% |
| Cc1ccccc1Nc1nc(NCc2ccco2)c2ccccc2n1 | 1.73% |
| Fc1ccccc1-c1nc(NCc2ccco2)c2ccccc2n1 | 0.67% |
| c1ccc(CN2CCC(Nc3nc(-c4cccnc4)nc4ccccc34)CC2)cc1 | 11.5% |
| c1ccc(Nc2nc(NCC3CCCO3)c3ccccc3n2)cc1 (centres undefined) | 2.76% |
| c1ccc(CN2CCC(Nc3ncnc4sccc34)CC2)cc1 | 7.78% |
| Oc1ccccc1-c1nc(NCc2ccco2)c2ccccc2n1 | -6.38% |
| Oc1ccccc1-c1nc(NCC2CCCO2)c2ccccc2n1 (centres undefined) | 9.18% |
| CCCn1c(CN2CCN(c3cccc(Cl)c3)CC2)nc2c1c(=O)n(C)c(=O)n2C | 7.42% |
| Cc1cc(C)nc(-n2ncc3c2CC(c2ccc(F)cc2)CC3=O)n1 (centres undefined) | -3.92% |

| Compound | inhibition |
| --- | --- |
| CCCN1CCN(C(=O)Cn2c(=O)oc3cc(S(=O)(=O)NCc4ccccc4)ccc32)CC1 | 0.47% |
| O=C1CCC/C1=c1\s/c(=C\c2cccnc2)c(=O)n1-c1ccccc1 | -3.57% |
| CCCCCCCCC(=O)NNC(=O)c1c(O)c2ccccc2n(CCC)c1=O | 1.3% |
| CCOC(=O)c1sc2nc(CC(=O)OC)nc(NCc3ccc(F)cc3)c2c1C | -2.66% |
| CC(NC(=O)c1cccc(N2CCCC2=O)c1)c1ccc2c(c1)OCCO2 (centres undefined) | -0.45% |
| COCC(N)(c1ccccc1)c1nc2ccccc2n1C (centres undefined) | -3.7% |
| Cn1c(Cc2ccccc2)nnc1SCC(=O)N1CCCCC1 | -3.96% |
| CCOC(=O)c1sc2nc(C)c3c(c2c1N)CC(C)(C)OC3 | -1.95% |
| N#CCCN(C(=O)COC(=O)C1CCN(S(=O)(=O)c2cccs2)CC1)c1ccccc1 | 3.1% |
| CCOC(=O)C1C(=O)NC(c2ccccc2)=NC1c1ccc(O)c(OC)c1 (centres undefined) | 2.45% |
| CC(C)(C)C(=O)O/N=C(\N)Cc1ccc(-c2csnn2)cc1 | -5.08% |
| c1ccc(-c2nc(NCc3cccnc3)c3ccccc3n2)cc1 | 7.56% |
| c1ccc(CNc2nc(-c3cccs3)nc3ccccc23)cc1 | 13.4% |
| c1csc(CNc2nc(-c3cccs3)nc3ccccc23)c1 | 9.19% |
| Clc1cccc(-c2nc(NCc3cccnc3)c3ccccc3n2)c1 | 74.3% |
| CCC(C)NC(=O)CN(c1cc(C)ccc1OC)S(C)(=O)=O (centres undefined) | -5.3% |
| CCOc1ccc(-c2nnc(N3CCCCC3)c3ccccc23)cc1 | -1.05% |
| c1nc(NCC2(N3CCOCC3)CCCCC2)c2ccsc2n1 | -2.31% |
| O=S(=O)(c1ccccc1F)N1CCN(C(=S)NCc2ccccc2)CC1 | -2.02% |
| O=C(Nc1cccc(F)c1)C1CCN(C(=O)c2ccc(Cl)cc2)CC1 | -0.97% |
| CCN(CC(=O)Nc1ccc(C(=O)OC)cc1)Cc1ccccc1 | 7.78% |
| COc1ccc(N2CC(C(=O)Nc3nnc(SCC(=O)c4ccccc4)s3)CC2=O)cc1 (centres undefined) | 11.9% |
| CCN(CC)CCC(c1cc(OC)c(OC)c(OC)c1)c1c(OC)cc(OC)c2ccc(=O)oc12 (centres undefined) | -19% |
| CCN(CC)CCC(c1ccc(N(C)C)cc1)c1c(OC)cc(OC)c2ccc(=O)oc12 (centres undefined) | -0.96% |
| CCN(CC)CCC(c1cc(OC)c(OC)c(OC)c1)c1c(OC)cc(OC)c2c(C)cc(=O)oc12 (centres undefined) | -8.36% |

| Compound | inhibition |
| --- | --- |
| CCN(CC)CCC(c1cc(OC)c(OC)c(OC)c1)c1c(OC)cc(OC)c2c(-c3ccccc3)cc(=O)oc12 (centres undefined) | 12.6% |
| Cc1ccc(CNc2ncccc2-c2nc3cc(Cl)ccc3o2)cc1 | -4.72% |
| COc1ccc(NC(=O)c2cccnc2Nc2ccc(OC)cc2)cc1 | 10.9% |
| CN(C)CCCCCCCCCCC(=O)/C=N/O | 7.54% |
| CCn1ncc(CN2CCN(Cc3ccc(OC)c(C)c3C)C(CCO)C2)c1C (centres undefined) | 3.6% |
| N[C@@H](Cc1c[nH]c2ccccc12)c1nnc(SCc2ccccc2)o1 | -10.5% |
| CCOC(=O)COc1ccc2c3c(c(=O)oc2c1C)CCC3 | 76.7% |
| Cc1cc2oc(=O)c3c(c2cc1OCc1nn[nH]n1)CCCC3 | -6.49% |
| COCCCn1c(SCC(=O)OC2CCCCC2)nnc1-c1ccco1 | -15.4% |
| Cc1ccccc1SCc1noc(C(=O)NCC2CCCO2)c1C(=O)O (centres undefined) | -6.27% |
| COc1ccc(-n2c(O)c(C(C)=NCCCn3ccnc3)c(=O)[nH]c2=O)cc1 | -3.9% |
| O=C(Nc1ccc(NC(=S)NC(=O)c2cccs2)cc1)c1ccco1 | -2.57% |
| O=C(OCC(=O)N(C1CCCCC1)C1CCCCC1)c1ccco1 | -7.12% |
| CCc1[nH]nc2c1C1(CCOC1C)C(C#N)=C(N)O2 (centres undefined) | -2.61% |
| CCCn1c(Sc2nc3c(c(=O)[nH]c(=O)n3C)n2CCC)nc2c1c(=O)[nH]c(=O)n2C | 3.31% |
| Cn1c(=O)[nH]c(=O)c2c1nc([N+](=O)[O-])n2Cc1ccccc1 | 72.1% |
| CC(C(=O)c1ccccc1)N1C(=O)c2ccccc2C1=O (centres undefined) | -3.22% |
| N#Cc1cccnc1N1CCC(C(N)=O)CC1 | -8.98% |
| O=C(N/N=C/c1ccc2c(c1)OCO2)C(=O)Nc1ccc2ccccc2c1 | 1.96% |
| O=c1c2ccccc2nc(-c2ccc(Cl)cc2Cl)n1O | 1.38% |
| CSc1ccccc1NC(=O)c1ccc(C)o1 | -1.2% |
| CN(C)CCCN1c2ccccc2Sc2ccccc21 | -4.11% |
| COc1ccc2c(c1)Sc1ccccc1N2CCN(C)C | 2.43% |
| O=c1[nH]c2cccnc2c2ccsc12 | -1.93% |
| Cc1ccc(/C=N/N2CCN(c3ccncc3S(=O)(=O)N3CCCCC3)CC2)cc1 | 7.81% |

| Compound | inhibition |
| --- | --- |
| O=C1CCCc2sc3c(c2N1)CCCCC3 | -8.7% |
| Cc1cc2c(s1)CCCCC(=O)N2 | -2.34% |
| Cc1cc(C(=O)NC(Cc2ccccc2)C(=O)O)c(C)o1 (centres undefined) | 1.76% |
| O=C(CNC(=S)N(CCCN1CCOCC1)Cc1cccs1)NCCN1CCOCC1 | 5.22% |
| NC(=O)CN1C(=O)C2C3c4ccccc4C(c4ccccc43)C2C1=O (centres undefined) | 2.42% |
| CCNc1nc(NCC)nc(N/N=C/c2cc(OC)c(OC)c(OC)c2)n1 | -2.94% |
| Cc1cc(-c2c(C)[nH]n(-c3ccc(Cl)cc3)c2=O)n[nH]1 | 65.3% |
| Cc1[nH]n(-c2ccccc2)c(=O)c1-c1ccccc1 | -7.21% |
| CCOC(=O)C1=C(O)/C(=C/c2ccc(OCC(=O)O)c(OC)c2)SC1=Nc1ccc(OC)cc1 | 17.4% |
| CCNc1nc(N2CCCC2)nc(N2CCCC2)n1 | 1.64% |
| CCOc1ccc(Nc2nc(N3CCCC3)nc(N3CCN(c4ccc(OC)cc4)CC3)n2)cc1 | -4.38% |
| CC(C)(C)Nc1nc(N2CCCC2)nc(N2CCCC2)n1 | 14.2% |
| COc1ccc(N2CCN(c3nc(Nc4ccc(C)c(F)c4)nc(N4CCCC4)n3)CC2)cc1 | 1.07% |
| O=C(NC(=S)NCCSc1ccccc1)c1cccnc1 | 4.56% |
| COc1ccc(S(=O)(=O)NC2CCCCC2)cc1-n1cnnn1 | -10.3% |
| Fc1cccc(Cl)c1/C=N/Nc1ccccn1 | 3.42% |
| COc1ccc(Cn2c(O)c(/C=N/NC(=O)c3ccccc3)c(=O)[nH]c2=O)cc1 | -2.76% |
| O=c1[nH]c(=O)n(Cc2ccccc2Cl)c(O)c1C=Nc1ccc(F)cc1 | 3.81% |
| Cn1c(O)c(/C=C2/C=CC=N2)c(=O)[nH]c1=O | 1.64% |
| C=CCn1c(O)c(/C=C2/C=CC=N2)c(=O)[nH]c1=O | 49% |
| O=C(NC1CCCCC1)N1CCCc2ccccc21 | -7.82% |
| Cc1ccc(CC2C(=O)N(CC(=O)O)C(=O)C2C)cc1 (centres undefined) | -14.9% |
| O=C(Nc1ccccn1)C(=O)Nc1ccccn1 | -5% |
| CCCCNC(=O)Nc1ccccn1 | -6.21% |
